High-throughput results from PubChem.
Hits are enriched below; roughly 2.7% of the tested compounds scored in any of these assays.
A549 viability: Nrf2 qHTS screen for inhibitors: counterscreen for cytotoxicity; 390,000 compounds, 0.16% hits; A549 ARE-Fluc cells, CellTiter-Fluor viability, 18-24 h; Potency, µM (top dose mostly 46 µM), for inactives: top-dose activity change, negative = cytotoxicity, usual class: inhibitors; AID 504648, 2011; note: potency is the fitted concentration of half-maximal effect; % is set by controls: 0 for no effect and ±100 for the full control effect
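A549 ARE_Fluc cells in 5% FBS OPTI-MEM were exposed to compounds in concentration-response for 18-24 h at 37 deg C. Viability was read by CellTiter-Fluor fluorescence (Ex 405/Em 525) after 30 min, before the luciferase read.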
Nrf2 block: Nrf2 qHTS screen for inhibitors. A549 ARE-Fluc reporter, luciferase luminescence, 18-24 h. Potency, µM (doses to about 46 µM), inactives show at the top dose activity change, negative = inhibition, hits mostly inhibitors. 360,000 compounds, 2.1% hits; note: potency is the fitted concentration of half-maximal effect; % is set by controls: 0 for no effect and ±100 for the full control effect; nearly all actives have a fitted effect of over 60% in size
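In this cell-based qHTS, ARE-driven firefly luciferase in A549 cells reports Nrf2 activity; the luminescent signal after BugLite lysis is the measured value, with a prior CellTiter-Fluor read for cell health.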
LDHA inh: qHTS assay for inhibitors of human lactate dehydrogenase; L-lactate dehydrogenase A chain (Homo sapiens), P00338; purified LDHA, NADH/diaphorase-resazurin fluorescence; hits give low values; activity change, % (values are at about 110 or 230 µM); 480,000 compounds, 0.15% hits; AID 1347041, 2019; in the data active = activity change below about -30%; inconclusive = mostly about -25% to -30%;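 note: plate controls were DMSO wells for no effect and wells without enzyme for full effect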
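Remaining NADH was detected by diaphorase (0.133 mg/mL) converting 37 µM resazurin to fluorescent resorufin, read at 0 and 20 minutes. The preceding 5-minute room-temperature reaction used 2 nM LDHA, 0.2 mM sodium pyruvate and 0.06 mM NADH at pH 7.4.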
12-LOX inh: Primary qHTS assay for inhibitors of human arachidonate 12S-lipoxygenase (ALOX12): Round 2; Polyunsaturated fatty acid lipoxygenase ALOX12 (Homo sapiens), P18054; purified 12hLO, xylenol orange hydroperoxide absorbance; Potency, µM (titrated, usually from 108 µM), inactives show at the top dose activity change, negative = inhibition, most hits filed as inhibitors; 580,000 compounds, 1.1% hits; note: potency is the fitted concentration of half-maximal effect; % is set by controls: 0 for no effect and ±100 for the full control effect
Target sequence (P18054 whole entry, looked up): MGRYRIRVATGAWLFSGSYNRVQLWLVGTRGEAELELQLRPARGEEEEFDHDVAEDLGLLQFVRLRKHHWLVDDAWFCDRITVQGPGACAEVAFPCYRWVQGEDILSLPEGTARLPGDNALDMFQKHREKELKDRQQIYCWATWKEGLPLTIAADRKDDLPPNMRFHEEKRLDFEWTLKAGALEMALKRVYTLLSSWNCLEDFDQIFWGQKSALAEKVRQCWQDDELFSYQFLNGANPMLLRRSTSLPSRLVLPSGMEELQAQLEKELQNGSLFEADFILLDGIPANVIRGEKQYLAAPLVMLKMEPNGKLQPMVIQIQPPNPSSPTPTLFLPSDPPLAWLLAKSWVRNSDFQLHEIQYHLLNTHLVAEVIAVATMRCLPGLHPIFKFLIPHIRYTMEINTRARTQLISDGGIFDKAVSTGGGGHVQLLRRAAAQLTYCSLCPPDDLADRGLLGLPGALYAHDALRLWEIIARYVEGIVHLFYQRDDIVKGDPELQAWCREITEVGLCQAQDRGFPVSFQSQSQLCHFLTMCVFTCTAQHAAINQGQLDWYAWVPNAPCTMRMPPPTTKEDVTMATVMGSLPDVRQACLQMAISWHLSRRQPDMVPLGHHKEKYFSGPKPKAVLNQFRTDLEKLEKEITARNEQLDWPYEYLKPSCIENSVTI
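Purified human 12hLO (150 nM final) in 25 mM Hepes, 0.01% Triton X-100, pH 7.0 was preincubated 15 min at room temperature with compound. Then 40 uM arachidonic acid was added, 30 min. Hydroperoxide was read by Fe-XO absorbance ratio 573/405 nm.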
Nrf2 ARE act: qHTS of Nrf2 Activators; AREc32 ARE-luciferase reporter (MCF7-derived line), luminescence, 24 h; Potency, µM (titrated, usually from 46.1 µM), without a hit: top-dose activation, usual class: activators; 410,000 compounds, 0.31% hits; note: potency is the fitted concentration of half-maximal effect; % of control where 0% means no effect; nearly all actives have a fitted effect of over 65% in size
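AREc32_Fluc, 1000 cells/well, OPTI-MEM + 5% FBS, o/n 37 deg C 5% CO2; 23 nL cpd by pin tool, 24 hr; Steady-Glo 30 min RT, luminescence.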
IDH1 R132H inh: qHTS for Inhibitors of mutant isocitrate dehydrogenase 1 (IDH1): qHTS; Isocitrate dehydrogenase [NADP] cytoplasmic (Homo sapiens), O75874; Potency, µM (titrated, usually from 76.6 µM), for the others: top-dose activity change, negative = inhibition, most hits filed as inhibitors; IDH1-R132H enzyme, NADPH consumption, diaphorase/resazurin fluorescence; 390,000 compounds, 0.093% hits; note: potency is the fitted concentration of half-maximal effect; % is set by controls: 0 for no effect and ±100 for the full control effect; nearly all actives have a fitted effect of over 65% in size
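IDH1-R132H (0.5 ug/mL dispensed) in pH 7.5 Tris buffer was preincubated 30 min with compound, then given a substrate mix of 0.016 mM NADPH and 2 mM alpha-KG for 80 min at room temperature; remaining NADPH was read by diaphorase/resazurin fluorescence.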
Numbers without * were called inactive; ? = inconclusive; . = not tested or not shown; ! = not confirmed by another sample; [ ] = another dose, or the depositor's remark. Unless noted, calls come from the whole dose curve; as a rule, active = well fitted curve in the direction sought with a large enough effect; inconclusive = small, poorly fitted or top-dose-only effect, or another doubt; inactive = no such curve, though single readings can be large; an effect the other way counts as inactive or inconclusive.

SMILES	A549 viability	Nrf2 block	LDHA inh	12-LOX inh	Nrf2 ARE act	IDH1 R132H inh
C[C@@H]1CN([C@@H](C)CO)C(=O)c2cc(C#CC3CCCCC3)cnc2O[C@@H]1CN(C)S(=O)(=O)c1ccc(F)cc1	.	.	9.2	39.8µM*	-0.5%	0.8%
Cc1ccc2c(c1)C(C)(C)C1(/C=C/c3ccccc3F)NC(=O)CN21 (centres undefined)	.	.	4.3	-5.6%	.	.
Cc1cc(C(F)(F)F)c(C#N)c(=S)[nH]1	.	.	7.0	15.8µM*	.	.
COc1ccc(-c2n[nH]c(=S)n2-c2cc(OC)ccc2OC)cc1	-0.1%	-0.4%	-3.7	?	3.2%	10.4%
N#Cc1ccccc1NC1=CC(=O)CC(c2ccccc2)C1 (centres undefined)	.	.	3.5	32.5%	.	.
CNC(=O)c1ccc(Nc2nc(-c3ccccc3)nc3ccccc23)cc1	-24.0%	23.1µM*	-5.4	-9.5%	4.8%	-6.8%
Nc1nccnc1C(=O)NCc1nc2ccccc2s1	.	.	-2.6	39.8%	.	.
CS(=O)(=O)N1CCN(c2ccc(NC(=O)c3ccc([N+](=O)[O-])o3)cc2)CC1	13µM*	-8.8%	0.6	-13.0%	?	8.2%
COc1ccccc1/C=C/C(=O)NC(=S)NCC1CCCO1 (centres undefined)	8.9%	?	-6.9	39.8µM*	10.5%	24.0%
CC(=O)Nc1ccc(Nc2nc3c(S(=O)(=O)c4cc(C)ccc4C)nnn3c3ccsc23)cc1	-0.6%	9.7%	0.5	-16.3%	-0.6%	-5.6%
C[C@@H]1CN([C@H](C)CO)C(=O)c2cc(Br)cnc2O[C@@H]1CN(C)C(=O)CC1CC1	.	.	-1.3	-6.2%	-0.1%	11.5%
CCOC(=O)c1c(NC(=O)c2c(Br)cnn2C)c(C#N)nn1-c1ccccc1	-13.5%	18.4µM*	-1.0	19.7%	1.1%	7.0%
CN(C)S(=O)(=O)c1cccc(NC(=O)CNc2cccc(S(=O)(=O)N3CCCCC3)c2)c1	.	.	-3.3	-25.0%	-0.3%	-4.6%
O=C(CSc1nnnn1-c1ccc2c(c1)OCCO2)Nc1nc2c(s1)CCCC2	?	13µM*	-10.1	11.7%	2.8%	0.7%
Cc1ccccc1-c1nccc(NCCN2CCOCC2)n1	.	.	.	39.8µM*	.	.
CCC(C)[C@H](NC(=O)N1CCN(c2cccc(C(F)(F)F)c2)CC1)C(=O)OC (some centres undefined)	-9.6%	18.4µM*	3.7	0.3%	-0.6%	1.6%
COc1ccccc1C(=O)N1CCN(c2nc3nc(C)ccc3o2)CC1	.	.	1.7	45.4%	.	.
CS(=O)Cc1cccc(C(=O)N2CCC(n3cccc3)CC2)c1 (centres undefined)	.	.	-2.9	-8.0%	.	.
O=C(NCC(c1ccco1)N1CCOCC1)c1sc2ccccc2c1Cl (centres undefined)	.	.	0.2	-2.8%	.	.
O=C(COc1ccc(-c2nnc(N3CCCCC3)c3ccccc23)cc1)N1CCCCC1	-18.9%	?	1.7	0.0%	3.3%	-4.1%
CCc1nc2c(c(-c3ccc(OC)cc3)n1)CCN(Cc1cccc(NC(C)=O)c1)CC2	.	.	.	-1.0%[6.33 µM]	.	.
COc1ccc(C(=O)Nc2ccc(Cl)cc2C(=O)NCc2ccco2)cc1OC	?	20.6µM*	0.3	0.0%	2.7%	6.8%
O=C(CCn1nc(-c2ccc(Cl)cc2)c2ccccc2c1=O)N1CCOCC1	.	.	-1.3	-36.8%	.	.
O=CNc1cc(-c2cccc(O)c2)cn2c(-c3ccc(F)cc3)cnc12	.	.	-7.2	44.7µM*	13.6%	.
CSC1=N/C(=C\c2cccs2)C(=O)S1	.	.	4.8	-27.3%	.	.
SMILES	A549 viability	Nrf2 block	LDHA inh	12-LOX inh	Nrf2 ARE act	IDH1 R132H inh
CCOC(=O)c1csc(-c2sccc2Br)n1	-3.0%	?	-1.4	0.0%	14.1µM*	13.9%
O=C(CCNC(=O)c1ccc([N+](=O)[O-])cc1)Nc1ccc(Cl)c(S(=O)(=O)N2CCOCC2)c1	1.8%	23.1µM*	-4.0	4.2%	5.4%	-0.5%
Oc1ccc2c(c1)oc1cc(O)ccc12	-5.9%[1.84 µM]	?	-3.1	-14.9%	12.6µM*	-13.1%
COc1ccc(C2Cn3nnc(-c4noc(-c5ccc[nH]5)n4)c3CO2)cc1 (centres undefined)	.	.	.	-8.7%	.	.
N[C@@H](Cc1cc(I)c(Oc2ccc(O)c(I)c2)c(I)c1)C(=O)O	?	?	-34.8*!	?	3.6%	?
COc1ccc(CNC(=O)[C@H](C)N2C(=O)N3CCc4c([nH]c5ccc(OC)cc45)[C@@]3(C)C2=O)cc1	-1.3%	-8.1%	-4.3	4.1%	0.5%	-10.5%
CN(C)c1ccc(C(=O)NNC(=O)c2ccc(Cl)cc2)cc1	2.0%	-3.5%	-48.4*	-6.3%	-0.2%	-5.3%
CC(C)(C)C(=O)NC(=S)NCc1ccccc1	15.8%	-2.4%	-5.3	39.8µM*	0.1%	2.9%
O=[N+]([O-])c1ccc(O)c(/C=N/Nc2ccccn2)c1	14.6µM*	?	-2.8	7.2%	5.3%	6.9%
O=C(COC(=O)c1nn(-c2ccccc2)c(=O)c2ccccc12)Nc1cccc(C(=O)NC2CC2)c1	.	.	-1.0	3.4%	.	.
Cc1c(Cl)cccc1NC(=O)Nc1ccc2snnc2c1	?	20.6µM*	0.5	0.0%	-1.1%	12.7%
O=C(CCl)Nc1cccc2ncccc12	23.1µM*	16.4µM*	4.8	-14.4%	?	8.3%
Cc1c(CC(=O)O)c(=O)oc2cc3occ(-c4ccc(F)cc4)c3cc12	4.1%	14.7%	-42.1*	0.0%	-0.4%	-2.8%
CCOc1ccccc1C(C(=O)O)N1CCN(Cc2csc(C)n2)CC1 (centres undefined)	.	.	.	60.9%	.	.
COc1ccccc1/C=C/C(=O)c1cc(Br)ccc1OC(=O)c1ccco1	?	25.9µM*	-7.4	?	20.3%	2.2%
Cc1ccc(NC(=O)COC(=O)c2cccc3c2C(=O)c2ccccc2C3=O)c(C)c1	-1.0%	?	-3.3	5.3%	0.2%	6.8%
O=C(Nc1ccc(Cl)cc1)N1CCN(C(=O)C2CCCO2)CC1 (centres undefined)	-1.2%	-13.0%	-1.7	5.6%	-0.6%	2.2%
COC(=O)CC(NC(=S)NC(=O)c1ccccc1)c1ccc(Br)cc1 (centres undefined)	-2.1%	-2.2%	-0.9	7.94µM*	9.9%	13.2%
COc1ccc(S(=O)(=O)NC(c2ccc(F)cc2)c2cccs2)cc1NC(C)=O (centres undefined)	.	.	-5.5	29.3%	.	.
NNc1cccc2ncccc12	.	.	95.3	3.55µM*	.	.
CCc1ccc2oc(-c3cc(N)ccc3O)nc2c1	0.1%	?	-3.0	?	4.47µM*	4.7%
CCOC(=O)N1CCN(C(=O)CN(c2cccc(OC)c2)S(=O)(=O)c2ccc(C)cc2)CC1	.	.	-5.2	-11.6%	.	.
